Measured values taken from PubChem BioAssay AID1347056 (Sanford-Burnham Center for Chemical Genomics, 2019).
In all, about 360,000 compounds went through this assay and about 3,600 (1%) were called active.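 Rule for the calls: active = compounds whose plate-normalised and pattern-corrected inhibition of the luciferase reporter signal at the single screening dose is 50% or more; inactive = the rest.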 Many of the other results were omitted from the sample, so actives are more common in it than they were.

assay: inhibitors of TROY-driven NF-kB signaling, primary screen, Q293 LMP1-TROYcd cells, NF-kB luciferase, uHTS (AID 1347056); details: Q293 LMP1-TROYcd NF-kB luciferase reporter, 4 h; at 10 µM; stronger effect = higher value

| SMILES | inhibition |
| --- | --- |
| CCOC(=O)c1cccc(C2=C(CNC(=O)c3ccncc3)[C@H]3CC[C@@H](C2)N3Cc2ccccc2)c1 | -20.1% (inactive) |
| O=C(CCCn1c(=O)[nH]c2cc(Cl)ccc2c1=O)N1CCC2(CC1)OCCO2 | 7.33% (inactive) |
| CCOC(=O)C(O)(c1ccc(N)c(OC)c1)C(F)(F)F (stereo not given) | 7.19% (inactive) |
| CCCCCCN=C(CC)c1c(O)n(CCCC)c(=O)[nH]c1=O | 17.9% (inactive) |
| Cc1ccc(C)c(NC2=NCCCS2)c1 | 1.74% (inactive) |
| CCN1c2nc3c(C)cccn3c(=O)c2CC2(C(=O)N(C)C(=O)N(C)C2=O)C1C (stereo not given) | -6.84% (inactive) |
| CC(=O)Nc1ccccc1C(=O)OCC(=O)c1cccc2ccccc12 | -7.86% (inactive) |
| Cc1nc2nc(C)c(CCC(=O)N3CCC4(CC3)OCCO4)c(C)n2n1 | 3.18% (inactive) |
| CCOC(=O)c1c(N)n(Cc2ccccc2)c2nc3ccccc3nc12 | 51.6% (active) |
| CN1CCC(OC(=O)c2cccc(F)c2)CC1 | -37.5% (inactive) |
| CCOC(=O)C1SC2(C(F)(F)C(F)F)CC1(O)c1c(c(OC)c3occc3c1OC)O2 (stereo not given) | -1.26% (inactive) |
| CC1CCC(N(C)C2CCN(C)CC2)CC1 (stereo not given) | 18.6% (inactive) |
| COc1ccc(-c2nn(CCC#N)cc2C(=O)O)cc1 | -1.21% (inactive) |
| COc1cc(Cn2c(N)c(C(=O)NCc3ccco3)c3nc4ccccc4nc32)cc(OC)c1OC | 13.5% (inactive) |
| CC(C)c1ccc(OCC(=O)N2CCCN(C)CC2)cc1 | -4.27% (inactive) |
| CNC(=O)Nc1ccc(C(O)(C(=O)OC)C(F)(F)F)cc1 (stereo not given) | -7.62% (inactive) |
| COc1ccc(C(=O)C2CN(C)CC2C(=O)c2ccc(OC)cc2)cc1 (stereo not given) | -76.8% (inactive) |
| CCC(C)(O)C(=O)OC1C(=O)OC2CC3C(C)=CC(=O)C(O)C3(C)C3C4(O)OCC23C1C(C)C4O (stereo not given) | 83.5% (active) |

| SMILES | inhibition |
| --- | --- |
| Cc1ccc(OC(=O)N(C)C[C@@H]2OCc3cnnn3CCCC(=O)N([C@H](C)CO)C[C@@H]2C)cc1 | 0.42% (inactive) |
| COc1ccc(-n2nnnc2C(c2cccc3ccccc23)N2CCC(n3c(=O)[nH]c4ccccc43)CC2)cc1 (stereo not given) | 27.6% (inactive) |
| COc1cccc(-c2nc3ccc(N4CCN(C)CC4)cc3[nH]2)c1 | 79.8% (active) |
| CN(C)CC1Oc2ccccc2OC1(O)c1ccccc1 (stereo not given) | 1.73% (inactive) |
| Cc1ccc(C2CN(C)CC2C(=O)c2ccc(F)cc2)cc1 (stereo not given) | 57.6% (active) |
| O=c1[nH]c2ccccc2n1C1CCN(C(c2ccccc2)c2nnnn2Cc2ccccc2)CC1 (stereo not given) | 18.3% (inactive) |
| COc1cc(C(c2c(O)c3ccccc3oc2=O)c2c(C)n(C)n(-c3ccccc3)c2=O)ccc1O (stereo not given) | -7.22% (inactive) |
| CCn1cc(CN2CCCC(C(=O)c3cccc(C(F)(F)F)c3)C2)cn1 (stereo not given) | 10.1% (inactive) |
| CCCCCCCCCCCCn1ccc(=N)cc1 | 64% (active) |
| Cn1cc(C(=O)OCC(=O)N2CCCC2)c2ccccc21 | 8.39% (inactive) |
| CC(=O)OC1C2(CC3N4C(=O)C5(CO)SSC4(CC31O)C(=O)N5C)OC(C)C(C)(C)C2=O (stereo not given) | 64.8% (active) |
| CC(=O)Nc1ccc(C(=O)C(Cc2ccccc2)N(C)C)cc1 (stereo not given) | 0.62% (inactive) |
| CNCC(O)c1cc(F)c(OCc2ccccc2)c(OCc2ccccc2)c1F (stereo not given) | 8.14% (inactive) |
| CCOC(=O)[C@]12Cc3ccccc3[C@H]1N(C1CCCCC1)C(=O)c1cc(OC)ccc12 | 36.6% (inactive) |
| NCCc1c[nH]c2ccc(O)cc12 | 13% (inactive) |
| O=c1[nH]c2ccccc2n1C1CCN(C(c2ccnc3ccccc23)c2nnnn2Cc2ccccc2)CC1 (stereo not given) | 73.9% (active) |
| O=C(Nc1cccc2ccccc12)N1CCC2(CC1)OCCO2 | 38.5% (inactive) |
